Measured values published in PubChem BioAssay AID624296 (National Center for Advancing Translational Sciences (NCATS), 2012).
Values joined by “and” are separate entries in the source; they are usually repeats but may differ in a detail not shown here. Equal entries are not always repeated. In all, about 350,000 compounds went through this assay and about 9,900 (2.8%) were called active. Not shown: some 15% with an inconclusive outcome. The call rests on the fitted dose curve; in most records, active means well fitted activation curve with a large enough effect; inconclusive means small, poorly fitted or top-dose-only effect; inactive means no such curve, though single readings can be large or run the other way. For the sample, actives were picked, then their nearest neighbours and some compounds at random. Some structures have more than one record in an assay (separate samples or runs), and their calls can disagree.

Test: A quantitative high throughput screen for small molecules that induce DNA re-replication in MCF 10a normal breast cells. Further: nearly all actives have a fitted effect of over 50% in size. On activity, positive = re-replication: % of control where 0% means no effect.
Settings: MCF 10A DNA re-replication, Hoechst nuclear intensity, 48 h; series mostly up to 46.1 µM; activity, positive = re-replication: at the top concentration
Potency means the concentration at half of the fitted maximal effect.

| Structure (SMILES) | activity, positive = re-replication | Potency |
| --- | --- | --- |
| O=C1c2ccccc2[C@@H]2C[C@@H](O)[C@H](Nc3ccccc3Cl)CCN12 | -1.09% (inactive) | – |
| NN=C(NN=Cc1ccccc1)c1ccccc1 | 18.1% (inactive) | – |
| O=C(OCC(=O)N1CCCCCC1)c1cnc(Cl)c(Cl)c1 | 7.44% (inactive) | – |
| CC(=O)c1cc(C#N)c(N2CCCCC2)nc1C | 11.6% (inactive) | – |
| COc1ccccc1NC(=O)/C=C/C(=O)O | 36.3% (inactive) | – |
| O=C(O)C(c1cccs1)C1(O)CCCCC1 (configuration not stated) | 0.694% (inactive) | – |
| COC(=O)Cc1csc(/N=C/c2c(O)n(-c3cccc(C(F)(F)F)c3)c(=O)c3ccccc23)n1 | – | inactive and 3.26 µM (active) |
| O=C1CC2(CCCC2)C(=O)N1CN1CCN(S(=O)(=O)c2ccc(F)cc2F)CC1 | 15.1% (inactive) | – |
| COc1cccc(C(=O)NNC(=O)/C=C/c2ccccc2)c1 | 3.32% (inactive) | – |
| CC(C)(C)OC(=O)C1=C(CO)CS[C@@H]2[C@H](NC(=O)Cc3ccccc3)C(=O)N12 | -1.22% (inactive) | – |
| CCN(CC)CCCC(C)n1c2nc(=O)[nH]c(=O)c-2nc2cc(Cl)ccc21 (configuration not stated) | 27.2% (inactive) | – |
| O=C(N[C@H]1C/C=C\C(c2ccc(F)cc2)N(Cc2ccccc2)C(=O)C1)OCC1c2ccccc2-c2ccccc21 (some centres not stated) | -15% (inactive) | – |
| Cc1ccc(S(=O)(=O)N2C3C=CC(C3)C2C(=O)O)cc1 (configuration not stated) | -0.0101% (inactive) | – |
| O=C(C[C@H]1C/C=C\C[C@@H](NC(=O)OCC2c3ccccc3-c3ccccc32)C(=O)O[C@@H](c2ccccc2)CNC1=O)N[C@H](CO)Cc1ccccc1 | – | 10.3 µM (active) |
| CC(OC(=O)CN1C(=O)COc2ccccc21)C(=O)NCc1ccc(F)cc1 (configuration not stated) | -13.3% (inactive) | – |
| COc1ccc(C2=NN(c3ccccc3)C(c3cccs3)C2)cc1 (configuration not stated) | – | 3.26 µM (active) |
| COc1ccccc1C(CNC(=O)c1ccc(C)c(S(=O)(=O)N2CCCCC2)c1)N(C)C (configuration not stated) | -2.66% (inactive) | – |
| Cc1nnc2n1N=C(c1ccccc1)CS2 | 1.39% (inactive) | – |
| CC(=O)c1c(C)[nH]c(C(=O)OCC(=O)Nc2c(C)cccc2C)c1C | 7.67% (inactive) | – |
| COC(=O)Nc1nc2ccc(Sc3ccccc3)cc2[nH]1 | – | 904 nM (active) and 1.16 µM (active) |
| CC[C@]12c3[nH]c4ccc(Cl)cc4c3CCN1C(=O)[C@@H](CC(=O)NCCCOC)C[C@@H]2C(=O)N1CCN(C(=O)C2CC2)CC1 | -0.182% (inactive) | – |
| O=C(NCCC1CCCCN1S(=O)(=O)c1ccc(F)cc1)C(=O)NC1CC1 (configuration not stated) | 0.164% (inactive) | – |
| CCSc1nsc(NC(=O)Nc2ccccc2OC)n1 | 0.0049% (inactive) | – |
| COCCn1c(C)cc(C(=O)CN2c3cccc4cccc(c34)S2(=O)=O)c1C | 18.7% (inactive) | – |
| Cc1ccc(C)c(NC(=O)C(c2ccccc2)N2CCN(CC(=O)NC3CC3)CC2)c1 (configuration not stated) | -1.84% (inactive) | – |
| COC(=O)[C@]1(Cc2ccccc2)N[C@H](CN(C)S(=O)(=O)c2ccc(OC(F)(F)F)cc2)[C@@H]2C(=O)N(Cc3ccccc3)C(=O)[C@@H]21 | 9.99% (inactive) | – |

| Structure (SMILES) | activity, positive = re-replication | Potency |
| --- | --- | --- |
| CCCN1C2CCCC1CC(NC(=O)NC13CC4CC(CC(C4)C1)C3)C2 (configuration not stated) | 1.95% (inactive) | – |
| CC(=O)Nc1ccc(-c2csc(NC(=O)Nc3ccccc3)n2)cc1 | – | 20.6 µM (active) |
| CN(C)C(=O)CCc1ccc2c3c([nH]c2c1)[C@]1(C)[C@@H](C(=O)N2CCOCC2)C[C@H](CC(=O)NCCc2ccccn2)C(=O)N1CC3 | -1.4% (inactive) | – |
| O=S(=O)(O)c1cc2onnc2c2ccccc12 | -6.01% (inactive) | – |
| O=C(Nc1nnc(SCc2c(Cl)cccc2Cl)s1)C1CCCO1 (configuration not stated) | – | 11.6 µM (active) |
| Cc1cc(C)nc(S/C=C/C(=O)c2ccccc2)n1 | – | 1.3 µM (active) |
| O=[N+]([O-])c1cc2ccccc2nc1-c1ccccc1 | 5.75% (inactive) | – |
| CCSc1nc2sc3c(c2c(=O)n1-c1ccc(C)cc1)CCN(C)C3 | – | 18.4 µM (active) |
| COc1cc2[nH]c(O)c(C=O)c2cc1OC | 5.23% (inactive) | – |
| CCC1(C)NC(=O)N(CC(=O)N2CCN(c3cccc(Cl)c3)CC2)C1=O (configuration not stated) | -4.79% (inactive) | – |
| Cc1ccc(S(=O)(=O)N2CCC(C(=O)N3CCCCCCC3)CC2)cc1 | -11.9% (inactive) | – |
| Cc1ccc(OCC(=O)Nc2ccc(NC(=O)c3cccs3)cc2)c(C)c1 | – | 20.6 µM (active) |
| Cc1ccc(-c2noc(-c3ccccc3C(=O)NCC3CCCO3)n2)cc1 (configuration not stated) | 4.59% (inactive) | – |
| CCOc1ccc(S(=O)(=O)NCC2CCCO2)cc1 (configuration not stated) | -5.07% (inactive) | – |
| CC(C)(C)OC(=O)C[C@@H]1C/C=C\C[C@@H](CC(=O)NCCO)C(=O)N[C@H](Cc2c[nH]c3ccccc23)COC1=O | -0.516% (inactive) | – |
| O=C(c1cccnc1)N(Cc1ccccc1)C(=O)c1cccnc1 | -18.6% (inactive) | – |
| CCN([C@H](CO)C(C)C)S(=O)(=O)c1ccccc1Br | -19.4% (inactive) | – |
| CCC(=O)Nc1ccc2nc(C)n(Cc3ccccc3Cl)c(=O)c2c1 | -0.14% (inactive) | – |
| COc1cc2c(cc1OC)CN(C(=O)c1cc(=O)c3ccccc3o1)CC2 | – | 10.3 µM (active) |
| CCCOc1ccc(C(=O)NCCc2ccccc2)cc1 | 16.5% (inactive) | – |
| CC(=O)Nc1ccc(C(=O)/C=C/c2ccc[nH]2)cc1 | 14.4% (inactive) | – |
| Cc1cc(NC(=O)COc2ccccc2C#N)no1 | -3.52% (inactive) | – |
| Cn1nc(C(=O)OCC(=O)N(Cc2ccccc2)C(C)(C)C)c2ccccc2c1=O | 6% (inactive) | – |
| CC(C)CN1CC(C)C(=O)N(c2ccccc2)C1=S (configuration not stated) | 10.6% (inactive) | – |
| COc1ccc(S(=O)(=O)N(C)C[C@H]2Oc3c(NC(=O)Nc4ccc5c(c4)OCO5)cccc3C(=O)N([C@H](C)CO)C[C@@H]2C)cc1 | 21.1% (inactive) | – |
| O=C(C1Cc2ccccc2CN1C(=O)c1ccco1)N1CCN(c2ccccc2)CC1 (configuration not stated) | 7.91% (inactive) | – |

| Structure (SMILES) | activity, positive = re-replication | Potency |
| --- | --- | --- |
| Cn1c(C(=O)NCCCN2CCN(c3cccc(Cl)c3)CC2)cc2c(=O)n(C)c3ccccc3c21 | – | 14.6 µM (active) |
| CNC(=O)c1ccc(NC(=O)c2cccc(C(F)(F)F)c2)cc1 | -36.1% (inactive) | – |
| COc1ccc(S(=O)(=O)N2CCCCC2)cc1NC(=O)COc1ccccc1 | 6.28% (inactive) | – |
| O=C(O)/C=C/c1cn(-c2ccccc2)nc1-c1cccs1 | -0.193% (inactive) | – |
| CC(/C=N/NC(=O)c1ccncc1)=C\c1ccco1 | -2.95% (inactive) | – |
| COc1cccc(/C=N/Nc2cc(C)nc(-c3ccccc3O)n2)c1O | 4.07% (inactive) | – |
| CCc1ccc(C(=O)OCC(=O)Nc2cccc(S(=O)(=O)NC3=NCCCCC3)c2)cc1 | -9.03% (inactive) | – |
| O=S(=O)([N-]c1nc2ccccc2nc1-[n+]1ccc(Cc2ccccc2)cc1)c1ccc(Br)s1 | – | 9.2 µM (active) |
| COCCNC(=O)c1ccc2nc(Cc3ccc(OC)c(OC)c3)oc2c1 | – | 3.26 µM (active) |
| O=C1c2cccc3c([N+](=O)[O-])ccc(c23)C(=O)N1CC1CCCO1 (configuration not stated) | – | 18.4 µM (active) |
| O=Cc1c(Nc2ccccc2Cl)nc2ccccn2c1=O | 12.2% (inactive) | – |
| CCCNC(=S)NC1CC2CCCC(C1)N2CC(C)C (configuration not stated) | – | 14.6 µM (active) |
| CCOC(=O)C1=C(C)Nc2sc(C(=O)c3ccc(Br)cc3)c(N)c2C1c1ccc(C(=O)OC)cc1 (configuration not stated) | – | 2.91 µM (active) |
| COc1cccc(NC(=O)COc2cccnc2[N+](=O)[O-])c1 | -7.21% (inactive) | – |
| CC(NC(=O)COC(=O)c1ccc2ccccc2n1)c1ccccc1 (configuration not stated) | -2.2% (inactive) | – |
| CC(=O)Nc1ccc(NC(=O)COC(=O)c2ccccc2C(=O)c2ccccc2)cc1 | 20.4% (inactive) | – |
| O=C(COC(=O)c1cc[n+]([O-])cc1)Nc1ccc(Cl)c(C(F)(F)F)c1 | 23.8% (inactive) | – |
| O=C(CCCCCCCC(=O)N1CCCCC1)N1CCCCC1 | 0.602% (inactive) | – |
| O=C(/C=C/c1ccccc1)N/C(=C/c1ccccc1)C(=O)Nc1ccccc1O | 0.812% (inactive) | – |
| Cc1ccccc1C1CC(c2cccs2)=NN1S(C)(=O)=O (configuration not stated) | -23.5% (inactive) | – |
| C[C@@H](NC(=O)OC(C)(C)C)c1nnc(S(=O)(=O)Cc2ccccc2)o1 | – | 18.4 µM (active) |
| N#Cc1c(C(F)(F)F)cc(-c2ccc(Cl)cc2)nc1SCC(=O)O | 4.38% (inactive) | – |
| Cc1ccccc1-n1c(C)cc(/C=N/NC(=O)c2ccc(CN3CCOCC3)cc2)c1C | 4.86% (inactive) | – |
| O=C(COC(=O)c1cccnc1Cl)Nc1ccc(S(=O)(=O)N2CCOCC2)cc1 | -0.82% (inactive) | – |
| CCN=C1SC(CC(=O)Nc2ccc(C)cc2)C(=O)N1CC (configuration not stated) | -7.16% (inactive) | – |
| CC(Nc1ccc([N+](=O)[O-])cc1[N+](=O)[O-])c1ccccc1 (configuration not stated) | 24.8% (inactive) | – |

| Structure (SMILES) | activity, positive = re-replication | Potency |
| --- | --- | --- |
| CCOc1ccc(CCNC(=O)COC(=O)C2CCN(S(=O)(=O)c3ccccc3)CC2)cc1OCC | -3.91% (inactive) | – |
| COc1ccccc1N1CCN(CC(=O)Nc2ccnn2C2CCCC2)CC1 | 2.55% (inactive) | – |
| C[C@H](CO)N1C[C@H](C)[C@@H](CN(C)S(=O)(=O)c2ccc(F)cc2)Oc2ccc(NC(=O)CCC(F)(F)F)cc2C1=O | 4.69% (inactive) | – |
| CCC(=O)Nc1ccc(Nc2nc(Cl)nc(Nc3ccc(NC(=O)CC)cc3)n2)cc1 | 0.0779% (inactive) | – |
| C/C(=C\C(=O)c1cccnc1)Nc1ccc(C)c(C)c1 | 6.19% (inactive) | – |
| COc1ccc(C)cc1Nc1nc(-c2c(C)[nH]c3ccccc23)cs1 | – | 18.4 µM (active) |
| COc1ccc(C2(c3ccc(OC)cc3)NC(=O)N(CC(=O)Nc3cc(C)on3)C2=O)cc1 | 18.8% (inactive) | – |
| Cc1ccc(N(NC(=O)C(C)(C)O)C(=O)c2ccccc2)cc1C | -12.8% (inactive) | – |
| Cc1cc(C(=O)OCC(=O)NCc2ccco2)c(C)n1-c1ccccc1 | – | 6.31 µM (active) |
| CCOc1ccc(-c2n[nH]c(C)c2-c2ccccn2)c(O)c1 | 25.8% (inactive) | – |
| CCOC(=O)C1(Cc2cccc(OC)c2)CCN(C(C)CC(C)(C)O)CC1 (configuration not stated) | 0.346% (inactive) | – |
| CN1CCN(C(=O)C2=C[C@H](c3ccc4c(c3)OCO4)C[C@H](OCc3ccc(CO)cc3)O2)CC1 | – | 8.2 µM (active) |
| CCCN(CC(=O)Nc1ccccc1C)C(=O)c1ccc(OCC(=O)N2CCOCC2)c(OCC)c1 | 0.566% (inactive) | – |
| CCOC(=O)C1=C(C)N(C[C@@H]2CC[C@@H](Cc3ccc(-c4ccccc4)cc3)O2)C(=O)NC1c1ccc([N+](=O)[O-])cc1 (some centres not stated) | -15.2% (inactive) | – |
| O=C(O)c1ccc(N/N=C/c2cn(-c3ccccc3)nc2-c2cccs2)cc1 | – | 23.1 µM (active) |
| CCn1c(=O)cc(OCC(=O)NCCCN2CCN(c3cccc(Cl)c3)CC2)c2ccccc21 | 19.6% (inactive) | – |
| CC(C)(C)OC(=O)Nc1ccc([C@@H](NC(=O)OC(C)(C)C)C(=O)OC(C)(C)C)cc1 | -5.63% (inactive) | – |
| CC1(C(=O)OCC(=O)Nc2ncc(Cl)cc2Cl)CC1(Cl)Cl (configuration not stated) | 1.07% (inactive) | – |
| CCn1c(=O)c(C(=O)NCc2ccc3c(c2)OCO3)c(O)c2ccccc21 | -0.432% (inactive) | – |
| Cc1ccc(S(=O)(=O)CCC(=O)OCC(=O)N(C)Cc2ccccc2)cc1 | 3.44% (inactive) | – |
| O=C(O)c1ccc(Cn2cnc3c(=S)nc[nH]c32)cc1 | 0.877% (inactive) | – |
| CNS(=O)(=O)c1ccc(C(=O)NCC(=O)NCCc2ccc3c(c2)OCCO3)cc1 | 0.564% (inactive) | – |
| COc1cc(C(=O)Nc2oc(-c3ccccc3)c(-c3ccccc3)c2C#N)cc(OC)c1OC | 12.2% (inactive) | – |
| NS(=O)(=O)c1ccc(CNC(=S)NC(=O)c2ccco2)cc1 | -22.5% (inactive) | – |
